Rows were chosen to be rich in hits. Some 7% of all compounds tested hit in one or more screens of this group.
IL1B secr inh: qHTS for Inhibitors of Inflammasome Signaling: IL-1-beta AlphaLISA Primary Screen | THP-1 LPS/ATP IL-1B secretion, AlphaLISA, 16 h; hits give low values | activity change, % at 57.5 µM | 360,000 tested, 4.7% active | AID 743279, 2014; in the data active = activity change below about -50%; inconclusive = mostly about -30% to -49%; also: % is scaled to controls: 0 for no effect and ±100 for the full control effect
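THP-1 cells pretreated 1 hr with compounds (up to 57.5 uM final), then stimulated with LPS (250 ng/mL final) plus ATP (1.25 mM final); secreted IL-1B measured by AlphaLISA after 16 hr, decreased signal indicating inhibition.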
D3 ag: qHTS of D3 Dopamine Receptor Agonist: qHTS. 410,000 tested, 0.58% active. D3R DiscoveRx beta-arrestin cells, luminescence, 90 min. AID 652048, 2013. max activation, %. D(3) dopamine receptor (Homo sapiens), P35462; in the data active = max activation above about 30%; also: 0% is about no effect
Target sequence (P35462 whole entry, looked up): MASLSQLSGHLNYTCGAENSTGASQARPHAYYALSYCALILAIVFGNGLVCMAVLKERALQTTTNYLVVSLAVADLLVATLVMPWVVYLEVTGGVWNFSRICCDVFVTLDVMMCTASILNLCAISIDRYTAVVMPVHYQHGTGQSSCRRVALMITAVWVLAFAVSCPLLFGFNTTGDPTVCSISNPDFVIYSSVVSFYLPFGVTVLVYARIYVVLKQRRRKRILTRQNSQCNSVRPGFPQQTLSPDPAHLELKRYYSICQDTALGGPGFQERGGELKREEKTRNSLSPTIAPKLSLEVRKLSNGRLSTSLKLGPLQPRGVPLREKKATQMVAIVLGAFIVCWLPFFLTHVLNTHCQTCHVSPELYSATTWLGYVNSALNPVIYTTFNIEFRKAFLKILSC
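Cells at 1500/well, incubated overnight, then treated with pinned compounds (dopamine as control) for 90 min at 37 degrees C. DiscoveRx reagent added for 30 - 60 minutes at room temperature; luminescence read.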
a7 integrin act: qHTS for Activators of Integrin-Mediated Alleviation for Muscular Dystrophy; 350,000 tested, 0.064% active; alpha7betagal myoblasts, beta-gal FDG fluorescence, 48 h; Potency, µM (highest dose often 38.3 µM), without a hit: at the top dose activation, most hits filed as activators;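 also: potency is read from the fitted curve at half-maximal effect; 100% = response of the positive control SU9516; nearly all actives have a fitted effect of over 60% in size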
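Alpha7betagal+/- myoblasts (passage 13) were plated 16-24 hr, then exposed to compounds (1:260 dilution of DMSO stock) for 48 hours at 37C. After MPER lysis, β-galactosidase reporter activity was read as FDG fluorescence (ex 480/em 540) after 30 minutes.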
ATXN2 expr inh: Primary qHTS for Inhibitors of ATXN expression | 360,000 tested, 0.72% active | HEK-293 ATXN2-luciferase reporter, luminescence, 24 h | AID 1745845, 2022 | Potency, µM (doses to about 57 µM), for inactives: at the highest dose activity change, negative = inhibition, most hits filed as inhibitors; also: potency is read from the fitted curve at half-maximal effect; % is scaled to controls: 0 for no effect and ±100 for the full control effect; nearly all actives have a fitted effect of over 55% in size
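qHTS (up to 57 uM final) was run with 24 h compound exposure of reporter cells at 37 °C. Each well was multiplexed: SteadyGlo luminescence measured ATXN2-luciferase expression after a fluorogenic Gly-Phe-AFC viability readout (25 uM final).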
DRD3 antagonist: qHTS of D3 Dopamine Receptor Antagonist: qHTS. D3R cells, DiscoveRx beta-arrestin luminescence, antagonist mode; hits give low values. max response, negative = inhibition, %. 360,000 tested, 2.5% active. AID 652054, 2013; in the data active = max response below about -50%; inconclusive = no clear call, values can overlap the other calls; also: % is scaled to controls: 0 for no effect and ±100 for the full control effect
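Cells expressing the human receptor were seeded at 1500 cells/well, incubated overnight at 37 degrees C in 5% CO2, then exposed to library compounds with dopamine controls for 90 minutes at 37 degrees C before luminescent detection.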
S2 tox: Viability Counterscreen for Primary qHTS for Inhibitors of ATXN expression; S2 cells (HEK-293 line with an ATXN2-luciferase reporter) viability, CellTiter-Fluor protease fluorescence, 24 h; 400,000 tested, 0.49% active; AID 651635, 2014; Potency, µM (doses to about 56.7 µM), usual class: cytotoxic; also: potency is read from the fitted curve at half-maximal effect; nearly all actives have a fitted effect of over 40% in size
* = called active by the depositor; i = inactive; ? = inconclusive; · = no result shown. Unless noted, calls follow the shape of the dose curve; as a rule, active = well fitted curve in the direction sought with a large enough effect; inconclusive = small, poorly fitted or top-dose-only effect, or another doubt; inactive = no such curve, though single readings can be large; an effect the other way counts as inactive or inconclusive.

SMILES	IL1B secr inh	D3 ag	a7 integrin act	ATXN2 expr inh	DRD3 antagonist	S2 tox
CS(=O)(=O)N1CCCCC1c1cc(C(=O)Nc2cccc(C#N)c2)no1 (centres undefined)	-18.2	-16.1	·	9.5%	-8.3	i
CCOC(=O)C1CCN(CC(=O)N2CCCc3c2c(=O)oc2ccc(OCc4ccccc4)cc32)CC1	·	-21.8	·	-22.4%	·	i
COc1ccc(C(=O)N2CCc3c([nH]c4ccccc34)C2C(F)(F)F)cc1 (centres undefined)	-8.1	1.5	-1.2%	·	0.0	i
CCN1CCN(C(=O)c2ccc3c(=O)n(Cc4ccccc4OC)c(=S)[nH]c3c2)CC1	26.8	-6.9	13.4%	-15.8%	-50.1*	i
CCOC(=O)c1c(-c2ccccc2)oc2ccc(OCC(O)CNCCN(C)C)cc12 (centres undefined)	-102.6*	-7.8	-27.2%	-36.2%	?	·
COC(=O)N1C(=O)[C@@](c2ccccc2)(C2CCCC2)N1C(=O)OC	-106.1*	-18.0	7.0%	?	?	·
Cc1cc(SCC(=O)N/N=C/c2ccco2)nc2ccccc12	21.1	10.2	-8.3%	-2.0%	-11.0	i
C#CC[N+](C)(C)CCCCCCCCCCCC	-87.6*	-8.0	-62.2%	?	0.6	i
Cc1ccc(-c2ccc(SCC(=O)Nc3ccc4c(c3)OCCO4)nn2)cc1	-7.3	3.3	-5.9%	34.3%	21.5	?
O=C(Cn1c(=O)cnc2ccccc21)Nc1cc(Cl)ccc1N1CCOCC1	-14.8	-8.3	21.7%	-2.7%	18.2	i
COc1cc(CN(C(=O)c2ccc(C)cc2)C2CCS(=O)(=O)C2)cc(OC)c1OC (centres undefined)	·	2.6	·	3.8%	·	i
C=CCNc1nc2c(c(=O)[nH]c(=O)n2C)n1Cc1cccc(C)c1	-0.8	-3.6	22.9%	9.7%	-3.8	i
CC(C)(C)NC(=O)COC(=O)c1ccccc1NC(=O)c1ccco1	51.7	-0.7	1.7%	-27.3%	0.8	i
O=C(C[C@H]1C/C=C\C[C@@H](Cc2ccc(F)cc2)C(=O)OC[C@H]2CCCN2C1=O)N[C@@H](CO)Cc1ccccc1	-16.1	-19.1	12.1%	-10.4%	-23.3	?
COc1ccccc1-c1cc(C(=O)N/N=C/c2ccoc2)c2ccccc2n1	28.4	-7.6	-20.2%	-18.1%	-50.7*	i
COc1cccc(C=Nc2ccccc2C(=O)Nc2nccs2)c1OC	-20.4	-3.8	1.1%	6.3%	-73.7*	i
Fc1ccc(NC(=S)Nc2cccnc2)c(Cl)c1	34.3	-7.4	0.3%	7.0%	-16.0	i
O=C(CSc1nc2ccccc2[nH]1)N1c2ccccc2Sc2ccccc21	6.4	-25.5	14.8%	-4.9%	-9.4	i
O=S(=O)(c1ccccc1)c1nc(-c2ccco2)oc1N1CCCCC1	14.5	2.8	-17.1%	-6.2%	9.4	i
COc1ccc(C(=O)Nc2ccccc2C(=O)Nc2cc(C)ccn2)cc1	-22.6	2.5	-18.2%	41.7%	-63.5*	i
CCOC(=O)CC1(CC)Oc2ccccc2N1S(=O)(=O)c1ccc(C)cc1 (centres undefined)	1.1	-4.9	·	·	-0.8	·
COc1ccc2c(c1)CC/C(=C/c1ccncc1)C2=O	-104.8*	-2.1	-28.6%	-10.9%	-0.8	i
CCS(=O)(=O)NCC(c1cccnc1)N1CCN(c2ccc(OC)cc2)CC1 (centres undefined)	10.0	6.3	8.9%	4.0%	9.2	i
CC(C)c1ccc(NC(=O)CS(=O)(=O)c2cccc3nsnc23)cc1	·	-1.6	·	14.3%	·	i
CCN(CC)c1cc(C)c2cc(NC(=O)c3cc(OC)cc(OC)c3)ccc2n1	·	0.4	·	17.8µM*	·	·
SMILES	IL1B secr inh	D3 ag	a7 integrin act	ATXN2 expr inh	DRD3 antagonist	S2 tox
CC(C)(C)OC(=O)C[C@H]1C/C=C\C[C@H](CC(=O)NCCO)C(=O)NC[C@@H](c2ccccc2)OC1=O	-6.3	1.1	23.0%	7.0%	?	i
CCCCOC(=O)CSc1nnc(-c2ccc(Cl)cc2Cl)o1	6.5	-2.0	12.0%	-8.6%	-51.8*	i
COc1ccc(C)cc1N(C(=O)c1ccco1)C(C(=O)NC1CCCC1)c1ccc(N2CCOCC2)cc1 (centres undefined)	-58.5*	-7.5	0.0%	-9.3%	-21.7	i
COc1ccc(/C=C2\Sc3ccc(C(=O)NCc4cccnc4)cc3N(C)C2=O)cc1OC	-79.7*	14.5	-52.6%	?	4.4	?
CSc1ccccc1OCc1cc(C(=O)N(C)Cc2ccc(C)o2)no1	-66.8*	3.6	3.4%	41.1%	-5.6	i
O=C(/C=C/[C@H]1O[C@@H](n2cnc3c(NC(=O)c4ccccc4)ncnc32)[C@H](O)[C@@H]1O)NCC1CCCCC1	-17.9	7.8	·	2.5%	34.1	i
CCCCN1C=C(C(C)=O)C(=O)CC1	28.7	8.5	-26.0%	10.5%	-9.2	i
COC(=O)C1=C(C)Nc2nc(SCc3ccccc3)[nH]c(=O)c2C1c1cccs1 (centres undefined)	-16.8	3.9	25.1%	-4.0%	9.1	i
Nc1ccc(C(=O)NNC(=O)C2COc3ccccc3O2)cc1[N+](=O)[O-] (centres undefined)	-11.8	0.9	20.3%	-0.6%	12.9	i
COc1ccc(NC(=O)C2Cc3c(-c4ccccc4Oc4ccccc4)ccnc3O2)cc1 (centres undefined)	?	13.6	·	-17.8%	18.2	?
COc1cc(C(C(=O)NC2CCCC2)N(Cc2ccco2)C(=O)c2snc(C(N)=O)c2N)cc(OC)c1OC (centres undefined)	16.2	-8.1	?	-10.7%	1.0	i
COc1ccc(-c2cc3nc(CCl)[nH]c(=O)c3s2)cc1	-6.1	-2.0	-65.9%	12.6µM*	-21.1	i
O=C(O)CC1(CC(=O)NCc2ccncc2)CCCCC1	0.6	12.8	4.5%	2.9%	2.8	i
Cn1nc(C(=O)Nc2ccc(Cl)cc2)cc1C(=O)Nc1ccc(Cl)cc1	14.7	1.1	0.1%	·	-11.6	i
C/C(=N\N1CCN(Cc2ccccc2)CC1)c1ccco1	14.8	-14.5	?	37.2%	-4.9	i
COc1ccc(NS(=O)(=O)c2cccc3nsnc23)cc1OC	6.0	5.2	-2.9%	10.2%	6.9	i
O=C(CN1C(=O)NC2(CCc3ccccc32)C1=O)c1ccc(Br)cc1 (centres undefined)	-58.8*	-3.6	31.4%	0.8%	-0.5	i
COc1ccc(C(CNC(=O)c2cc3ccccc3o2)N2CCCC2)cc1 (centres undefined)	-2.2	-29.6	0.0%	-20.7%	-84.1*	i
COc1ccc(CN(C)CC2CCCN(CCc3ccc(Cl)cc3)C2)cc1OC (centres undefined)	-86.3*	-14.8	-52.4%	-16.9%	2.7	i
